# Laboratory results: PubChem BioAssay AID602449 (Sanford-Burnham Center for Chemical Genomics, 2012)
# The whole screen tested about 360,000 compounds, of which about 5,000 (1.4%) were called active.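 Rule for the calls: active = inhibition of 50% or more, scaled per plate between neutral and stimulator controls; inactive = the rest.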 The sample as a whole holds a higher share of actives than the screen did.
# Test: mitochondrial permeability transition pore inhibitors, primary screen, biochemical, isolated mouse mitochondria, absorbance (AID 602449);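 note: 0% = DMSO wells given calcium and 100% = 1 mM EGTA wells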
# Conditions: Ca2+ swelling absorbance, 30 min, at 10 µM, hits give high values
row,Structure (SMILES),inhibition
1,Cc1c(C(=O)O)nnn1-c1nonc1N,-1.7% (inactive)
2,O=C(O)CC/C(=C\c1cc2c(cc1Br)OCO2)c1nc2ccccc2s1,0.4% (inactive)
3,O=C1c2ccccc2C(Nc2ccc3c(c2)OCCO3)N1Cc1ccco1 (stereo not given),3% (inactive)
4,CC(C)C[C@H](NC(=O)C1CC(=O)N(c2ccc3c(c2)OCCO3)C1)C(=O)NC1CCCC1 (stereo not given in full),-0.1% (inactive)
5,CS(=O)(=O)N(CC(=O)Nc1ccc(F)cc1)C1CCCCC1,1.1% (inactive)
6,CCC(C)N(C(=O)Cn1nc(C)c([N+](=O)[O-])c1C)C1CCS(=O)(=O)C1 (stereo not given),0.4% (inactive)
7,C=CCNC(=O)CCCC(=O)NCC=C,1.2% (inactive)
8,CCN(CC)S(=O)(=O)c1ccc(N2CCCC2)c(NS(=O)(=O)c2cccs2)c1,-2.4% (inactive)
9,O=C(NC(=O)c1cc(OCC(F)(F)F)ccc1OCC(F)(F)F)Nc1ccccc1,12.2% (inactive)
10,CSCC[C@H](NC(=O)N1CCn2c1nc1ccccc12)C(=O)NCc1ccc2c(c1)OCO2,-2.6% (inactive)
11,CN(C)CCn1c2c(c(SCC(=O)NCc3ccccc3)nc1=O)CCC2,-1% (inactive)
12,Cc1ccc(OCC(=O)N2CCN(S(=O)(=O)c3ccc(Cl)s3)CC2)cc1C,2.3% (inactive)
13,CC(C)(C)c1ccc(SCCc2ccncc2)cc1,105% (active)
14,CC(C)N(C(=O)[C@H]1C[C@H](CC(=O)NC(C)(C)C)C(=O)N2CCc3c([nH]c4ccc(Cl)cc34)[C@]12C)C(C)C,-1.7% (inactive)
15,COc1ccc(OCCCC(=O)Nc2nnc(C3CCCO3)s2)cc1 (stereo not given),1.4% (inactive)
16,CC(=O)Nc1ccc(NS(=O)(=O)c2cc(C)sc2C)cc1,0.5% (inactive)
17,Cc1ccc(N(Cc2ccccc2O)C(=O)c2ccccc2F)cc1,0.4% (inactive)
18,OCCc1ccc(NCCc2ccco2)cc1,-0.1% (inactive)
19,COc1cccc(NC(=O)C(Sc2nnnn2C)c2ccccc2)c1 (stereo not given),-1.4% (inactive)
20,Cc1nc2nc(SCC(=O)Nc3cccc(F)c3)[nH]c2cc1Br,63.9% (active)

row,Structure (SMILES),inhibition
1,CC1(C(=O)NS(=O)(=O)c2cccc(F)c2)CCN1C(=O)Cc1cc(F)ccc1F (stereo not given),-0.4% (inactive)
2,CCN1CCN(Cc2c(O)ccc3c(=O)c(-c4ccc(OC)c(OC)c4)c(C(F)(F)F)oc23)CC1,-2% (inactive)
3,CSCCC(NC(=O)c1cc([N+](=O)[O-])cc([N+](=O)[O-])c1)c1nc2ccccc2[nH]1 (stereo not given),50.8% (active)
4,COc1ccc(CCNC(=O)CN2C(=O)COc3ccc(S(=O)(=O)N4CCCC4)cc32)cc1OC,0.6% (inactive)
5,CCOC(=O)C1CCCN(C(=O)c2cccc3ccccc23)CC1 (stereo not given),0% (inactive)
6,CCNCCC(=O)N1c2ccccc2Sc2ccc(NC(=O)OCC)cc21,75.6% (active)
7,CCCCC(=O)N(C)c1c(CC)nc2c(OCc3ccc(Cl)cc3Cl)cccn12,-1.5% (inactive)
8,C/C(=N\Nc1ccc([N+](=O)[O-])cc1)c1ccc(-n2nncc2C(C)(C)C)cc1,20.4% (inactive)
9,c1ccc2c(c1)C(=NC1CCCCC1)NC2=NC1CCCCC1,67.5% (active)
10,CS(=O)(=O)N(Cc1ccccc1)c1ccc(C(=O)NN=C2CCCCCC2)cc1,0.9% (inactive)
11,CSc1nsc(NC(=O)Nc2ccccc2)n1,85.4% (active)
12,Brc1ccccc1/C=N/Nc1nc2ccccc2o1,1.1% (inactive)
13,CCC(C)NC(=O)N[C@@H](CCSC)C(=O)O (stereo not given in full),-0.7% (inactive)
14,COc1ccc(S(=O)(=O)N2CCOCC2)cc1NC(=O)CSc1cc(C)ccc1C,-0.5% (inactive)
15,CC/C(=N\NC(=S)NC(C)C)c1ccc(OC(F)F)cc1,1.8% (inactive)
16,CCN(Cc1ccncc1)C(=O)CCc1ccccc1,4% (inactive)
17,COC(=O)c1cccc(-n2[nH]nnc2=S)c1,0.4% (inactive)
18,CCOC(=O)C1(Cc2ccc(O)cc2)NC(c2ccccc2F)C2C(=O)N(C)C(=O)C21 (stereo not given),-1.2% (inactive)
19,COc1ccc(S(=O)(=O)Nc2ccc3oc(C)c(C(C)=O)c3c2)cc1,93.4% (active)
20,C/C(=N\Nc1nc2ccccc2[nH]1)c1cccs1,1.1% (inactive)

row,Structure (SMILES),inhibition
1,CCOc1ccc(S(=O)(=O)Nc2nccs2)cc1,0.5% (inactive)
2,CC(=O)c1cccc(OCc2cc(C(=O)NC(C)Cc3cccnc3)no2)c1 (stereo not given),0% (inactive)
3,O=c1cc(O)c(-c2cccc(C(F)(F)F)c2)c(Cl)[nH]1,3.7% (inactive)
4,COc1ccc(NC(=O)c2cccc(Cl)c2)c[n+]1[O-],1.1% (inactive)
5,Cc1cc(Cl)c2oc(C(=O)NC(C)c3ccncn3)c(C)c2c1 (stereo not given),-0.4% (inactive)
6,CN1CCN(CCNC(=O)Nc2ccccc2[N+](=O)[O-])CC1,-0.3% (inactive)
7,CCCc1ccc(-c2c(C)sc(NC(=O)c3ccnn3C)c2C#N)cc1,99.7% (active)
8,CC(C)(C)c1nnc(NC(=O)C2c3ccccc3Oc3ccccc32)s1,6.5% (inactive)
9,Cc1ccc(OCc2nnc(NC(=O)OCC(C)C)s2)cc1,0% (inactive)
10,O=C(NCCCN1CCOCC1)c1cc(-c2cccc(O)c2)on1,-0.1% (inactive)
11,Cc1nc(CNS(=O)(=O)c2cc([N+](=O)[O-])ccc2C)cs1,0.4% (inactive)
12,CCCCc1nc(NCCN)c(C#N)c2c1CSC(C)(C)C2,108% (active)
13,O=C(Cn1nnc2ccccc2c1=O)NCc1ccc(Cl)cc1,-0.4% (inactive)
14,CC(=O)NS(=O)(=O)c1ccc2c(c1)Cc1cc(S(=O)(=O)NC(C)=O)ccc1-2,0.4% (inactive)
15,CC(=O)C1C(c2ccc(Cl)cc2)c2c(n[nH]c2C)CC1(C)O (stereo not given),1.5% (inactive)
16,CC1=C/C(=N\OS(=O)(=O)c2ccccc2)C=CC1=O,103% (active)
17,CN(CC(=O)Nc1cccc(F)c1)C(=O)C1=COCCO1,-2.6% (inactive)
18,O=C(CCN1C(=O)COc2ccccc21)NCCCN1CCN(c2ccc(F)cc2)CC1,-0.5% (inactive)
19,O=C(Nc1nc(-c2ccc3c(c2)OCO3)cs1)c1ccncc1,72.3% (active)
20,COc1cc(C(=O)NCc2ccc3c(c2)cc(C)n3C)cc(OC)c1OC,1.2% (inactive)
